The values below come from the supplement of paper PMC6555819.

What all share (assay): PBM binding z-score (relative to random genomic background probes); higher = stronger binding; sequences stand for … in GC…GCGATTGACAGCGTAGAATGAAGG
The test system of experiment [1] is RARb homodimer (NR concentration 270 nM). Put shortly:
(§1)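 Ligand-free nuclear receptor dimers were applied to custom Agilent 4×180K protein-binding microarrays whose double-stranded probes carried direct-repeat seeds, single-nucleotide variants, half-site ablations and random human genomic background sequences in 34-nt variable regions. Incubation lasted 1 h. Binding z-scores were computed against the random background probes from regression-normalized fluorescence.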

The subject of experiment [2] is RARg:RXRa (NR concentration 270 nM, RXRa partner concentration 90 nM). The procedure, abridged:
as §1

For experiment [3], the system named is RARg homodimer (NR concentration 270 nM). The procedure, abridged: as §1
Experiment [4] deals with RXRa DBDmut IVT, anti-RXR (DBD mutation: RXRa K156A/R161A, NR concentration 90 nM). The procedure, abridged: as §1
The test system of experiment [5] is RXRa homodimer (NR concentration 180 nM). Put shortly: as §1
Experiment [6] deals with THRa:RXRa (NR concentration 90 nM, RXRa partner concentration 90 nM). Put shortly: as §1
Experiment [7] has as its system THRa homodimer (NR concentration 90 nM). Put shortly: as §1
Experiment [8] relates to VDR homodimer (NR concentration 270 nM). Put shortly: as §1

Take GCAGACCGGTGAAACGCAGGTAACTCAGGGTGGC: the PBM binding z-score in experiment [1] was -0.498; in experiment [2] it was -0.367; in experiment [3], -0.32; in experiment [4], -1.11; in experiment [5], -0.345; in experiment [6] it was 0.683. Also, the PBM binding z-score in experiment [7] was -0.854; in experiment [8] it was -0.771.
Take TCGAGTAGATTAGGGGCATTCAGAATGGCGTCGA: the PBM binding z-score is 0.0337 in experiment [1]; -0.202 in experiment [2]; -0.446 in experiment [3]; 0.574 in experiment [4]; 0.16 in experiment [5]; 0.515 in experiment [6]. Moreover, the PBM binding z-score was -0.591 in experiment [7] and 0.687 in experiment [8].
Turning to CATACTGGGCCATTCAGAGGTCATTGATCATATG, the PBM binding z-score in experiment [1] stood at 4.15; in experiment [2] it was 4.52; in experiment [3], 3.48; in experiment [4], 1.39; in experiment [5], 3.85; in experiment [6], 3.21. The PBM binding z-score in experiment [7] stood at 1.4; in experiment [8] it was 3.67.
With GCTTACGGGTCAAAGGTTATAGCATGAATAGAAT, the PBM binding z-score in experiment [1] is 3.25; in experiment [2], 6.76; in experiment [3], 4.71; in experiment [4], 2.42; in experiment [5], 9.18; in experiment [6], 4.02. Also, the PBM binding z-score in experiment [7] was 0.25; in experiment [8], 1.58.
For the sequence CCTTACGGGTCACTGACAGGTTTTAGCATTTGGA, the PBM binding z-score is 3.06 in experiment [1]; 4.89 in experiment [2]; 4.41 in experiment [3]; 1.81 in experiment [4]; 4.92 in experiment [5]; 2.53 in experiment [6]. Further, the values for the PBM binding z-score in experiment [7] and in experiment [8] were 0.0377 and 1.01, respectively.
Consider TCTGCTAGGTCAACGATGGTCAGCTATTCTGCTA, for which the PBM binding z-score was 3.16 in experiment [1]; 3.99 in experiment [2]; 4.93 in experiment [3]; 0.833 in experiment [4]; 2.46 in experiment [5]; 3.03 in experiment [6]. Further, the PBM binding z-score in experiment [7] is 0.599; in experiment [8] it was -0.371.
CAAACTAGGTCACAGAGCTCAAAGTCCGTGCGTA: the PBM binding z-score in experiment [1] was 3.35; in experiment [2] it was 4.37; in experiment [3], 4.81; in experiment [4], 1.38; in experiment [5] it was 3.73; in experiment [6], 3.25. The PBM binding z-score turned out to be 1.11 in experiment [7] and 0.62 in experiment [8].
